This is a sample that favours compounds with a hit; in the whole collection about 4.8% have one here.
HepG2 tox: HepG2 cytotoxicity, counter-screen for TGF-b inhibitors; HepG2 CAGA-GFP viability, ATP luminescence, 18 h; Potency, µM (titrated, usually from 46.1 µM), inactives show at the highest dose activity change, negative = cytotoxicity, hits mostly cytotoxic; actives 0.76% (n = 410,000); AID 588856; also: potency is read from the fitted curve at half-maximal effect
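CellTiter-Glo luminescence gave cytotoxicity after 18 hours at 37 degrees C. The cells were HepG2 CAGA-GFP in 1% FBS DMEM, stimulated with 500 pg/mL TGF-beta after compound addition. %Activity was normalised to no-cell wells (complete cell-killing) and DMSO (no toxicity), and curves were fitted and classified.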
TGFb inhibitor: TGF-b pathway inhibition; HepG2 CAGA-GFP TGF-b/SMAD3 reporter, GFP fluorescence, 18 h; TGF-beta stimulated, 500 pg/mL final; Potency, µM (doses to about 46.1 µM), without a hit: at the highest dose activity, negative = inhibition, most hits filed as inhibitors; actives 1.2% (n = 410,000); AID 588855; also: potency is read from the fitted curve at half-maximal effect; % is scaled to controls: 0 for no effect and ±100 for the full control effect; nearly all actives have a fitted effect of over 65% in size
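Read-out: total well GFP (ex488/em500-530) summed from mean per-cell fluorescence. Cells: HEPG2 CAGA-GFP, 1% FBS DMEM, 18 h at 37 degrees C with 500 pg/mL final TGF-beta. Unstimulated wells served as the full-inhibition control; stimulated DMSO wells = 0%.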
DRD3 antagonist: blocks the human D3 dopamine receptor | D3R cells, DiscoveRx beta-arrestin luminescence, antagonist mode; hits give low values | max response, negative = inhibition, % | AID 652054 | actives 2.5% (n = 360,000) | P35462; in the data active = max response below about -50%; inconclusive = no clear call, values can overlap the other calls; also: % is scaled to controls: 0 for no effect and ±100 for the full control effect
Target sequence (P35462 whole entry, looked up): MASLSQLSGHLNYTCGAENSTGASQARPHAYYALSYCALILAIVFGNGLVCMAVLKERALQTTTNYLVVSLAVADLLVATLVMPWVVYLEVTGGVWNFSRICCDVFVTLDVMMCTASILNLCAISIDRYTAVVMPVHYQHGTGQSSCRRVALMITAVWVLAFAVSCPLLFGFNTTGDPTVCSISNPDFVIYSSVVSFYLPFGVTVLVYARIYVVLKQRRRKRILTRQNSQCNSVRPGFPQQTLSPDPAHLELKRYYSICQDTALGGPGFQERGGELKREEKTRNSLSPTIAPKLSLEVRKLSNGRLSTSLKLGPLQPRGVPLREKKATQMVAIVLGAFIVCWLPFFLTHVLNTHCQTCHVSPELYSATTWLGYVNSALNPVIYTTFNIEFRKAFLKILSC
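Cells plated overnight at 1500 cells/well, then exposed to library compounds with dopamine controls for 90 minutes at 37 degrees C. DiscoveRx reagent added for 30–60 minutes at room temperature; luminescence read, quantitative HTS format.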
ATXN2 expr inh: inhibitors of ATXN2 expression | actives 0.72% (n = 360,000) | Potency, µM (top dose mostly 57 µM), for the others: top-dose activity change, negative = inhibition, actives largely listed as inhibitors | HEK-293 ATXN2-luciferase reporter, luminescence, 24 h; also: potency is read from the fitted curve at half-maximal effect; % is scaled to controls: 0 for no effect and ±100 for the full control effect; nearly all actives have a fitted effect of over 55% in size
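ATXN2-luciferase reporter cells (luciferase flanked by upstream and downstream ATXN2 gene portions) were treated 24 h at 37 °C with compounds at up to 57 uM. SteadyGlo luminescence gave expression; GF-AFC fluorescence gave viability.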
D3 ag: agonists of human D3 dopamine receptor; P35462; D3R DiscoveRx beta-arrestin cells, luminescence, 90 min; max activation, %; actives 0.58% (n = 410,000); AID 652048; in the data active = max activation above about 30%; also: 0% is about no effect
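Agonist mode: compounds and dopamine controls were applied to plated cells for 90 min at 37 degrees C after an overnight attachment at 1500 cells/well. Luminescent read-out followed 30 - 60 minutes at room temperature with DiscoveRx detection reagent.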
ATXN viability: viability counter-screen for ATXN expression inhibitors | S2 cells (HEK-293 line with an ATXN2-luciferase reporter) viability, CellTiter-Fluor protease fluorescence, 24 h | Potency, µM (top dose mostly 56.7 µM), actives largely listed as cytotoxic | actives 0.49% (n = 400,000) | AID 651635; also: potency is read from the fitted curve at half-maximal effect; nearly all actives have a fitted effect of over 40% in size
Numbers without * were called inactive; i = inactive; ? = inconclusive; / = no result given; ! = a repeat was not active. Unless noted, calls follow the shape of the dose curve; as a rule, active = well fitted curve in the direction sought with a large enough effect; inconclusive = small, poorly fitted or top-dose-only effect, or another doubt; inactive = no such curve, though single readings can be large; an effect the other way counts as inactive or inconclusive.

SMILES	HepG2 tox	TGFb inhibitor	DRD3 antagonist	ATXN2 expr inh	D3 ag	ATXN viability
CC(C)C[C@H](NC(=O)[C@@H](COC(C)(C)C)NC(=O)[C@H](Cc1ccc(O)cc1)NC(=O)[C@H](CO)NC(=O)[C@H](Cc1c[nH]c2ccccc12)NC(=O)[C@H](Cc1cnc[nH]1)NC(=O)[C@@H]1CCC(=O)N1)C(=O)N[C@@H](CCCN=C(N)N)C(=O)N1CCC[C@H]1C(=O)NNC(N)=O	/	/	/	/	1.4	i
N#Cc1ccc(Nc2nc(-c3ccccc3)c(C(=O)c3ccccc3)s2)cc1	11.2µM*	?	44.6	?	5.6	?
Cc1c(C(=O)N2CCCCC2)oc2ccc(S(=O)(=O)N3CC(C)CC(C)C3)cc12 (stereo not given)	-30.6%	11.2µM*	26.9	?	-4.3	i
CCOc1ccc(/C(O)=C/C(=O)C(=O)Nc2ccc(S(=O)(=O)NC(C)=O)cc2)cc1	-4.7%	-17.7%	-60.0*	15.9%	-9.8	i
Cn1c(=O)c(-c2c(Cl)cccc2Cl)cc2cnc(Nc3cccc(C(=O)O)c3)nc21	/	/	/	50.8%	/	/
O=S(=O)(CCSc1ccccn1)c1nc2ccccc2s1	10µM*	8.91µM*	?	?	6.8	/
CCOc1ccc2[nH]c3c(NCCc4ccc(OC)c(OC)c4)ncnc3c2c1	-59.8%	-11.5%	11.1	17.8µM*	10.2	?
CN(C)CCCN1C(=O)c2cccc3cccc(c23)C1=O	0.6%	-29.0%	3.5	?	-0.8	i
Oc1ccccc1N1CCN(c2ncnc3scc(-c4ccc(F)cc4)c23)CC1	1.6%	?	37.4	-32.0%	7.3	i
CCc1nc(SC)ncc1C(=O)N1CCN(c2cc(C)ccc2C)CC1	0.9%	?	/	2.0%	-7.6	i
O=Cc1ccc(OCc2cccc(C(F)(F)F)c2)cc1O	-32.8%	?	-8.9	-10.7%	-4.0	i
CCC(CC)C1C(C#N)=C(N)SC(N)=C1C#N	1.6%	-25.6%	-60.0*	40.1%	-0.5	i
c1ccc(-c2ccc3[nH]ccc3c2)cc1	-44.3%	-11.5%	0.3	46.1%	7.6	i
CCCN1CCN(CCCNC(=O)c2cc3c(s2)-c2c(C)cccc2OC3)CC1	11.2µM*!	?	?	?	-10.3	?
Cc1nc2ncnn2c(C)c1CCC(=O)N1CCN(c2cccc(Cl)c2)CC1	-17.4%	-22.8%	/	-19.8%	-5.8	i
CCNC(=O)c1cc(Cl)ccc1OC	1.2%	0.9%	-6.9	-2.8%	3.1	i
CN1CCN(c2ccc(CNC(=O)C3Cc4c(-c5cccc(F)c5)ccnc4O3)cc2)CC1 (stereo not given)	-30.3%	2.9%	-56.1*	2.0%	-13.5	i
COc1ccccc1/C=C/C(=O)OC(C)CN1CCCCC1 (stereo not given)	-14.3%	1.7%	-59.7*	-11.5%	-13.6	i
CCN(CC)CCSc1nnc2c3ccccc3n(Cc3ccccc3)c2n1	-42.6%	?	-93.0*	-36.0%	-22.7	?
CCCSc1nc(-c2ccccc2)[nH]c1S(=O)(=O)c1ccc(C)cc1	-37.9%	?	/	0.0%	3.9	?
CC[N+]1(CC(=O)c2ccc(Cl)cc2)CCCCC1	2.6%	0.5%	/	/	/	/
COc1ccccc1Nc1c2c(nc3ccc(NC(=O)c4ccc(N(C)C)cc4)cc13)CCCC2	-49.4%	?	/	/	-23.8	/
CCOC(=O)c1c(C)nc2ccc(Cl)cc2c1-c1ccccc1	-37.6%	?	8.2	-37.1%	4.5	i
Cc1ccc(OCC(=O)NCCN2CCCC2)cc1	-32.7%	-8.7%	-20.8	-7.5%	-1.2	i
COC(=O)c1ccc(CC2(C)C(=O)Nc3ccc(-c4cccc(C(F)(F)F)c4)cc32)o1 (stereo not given)	22.4µM*	?	-9.8	?	-0.2	31.6µM*
COc1ccc(Cl)cc1NC(=O)c1c(NCc2cccs2)sc2c1CCCC2	-37.7%	?	/	/	-5.1	/
O=C(c1ccc(CN2CCc3ccccc3C2)cc1)N1CCN(c2ccc(F)cc2)CC1	-7.0%	?	-65.3*	-14.1%	-8.9	?
